# Laboratory results as given in PMC7862700, “An all-to-all approach to the identification of sequence-specific readers for epigenetic DNA modifications on cytosine”.
# How the values were obtained:
# Experiment in all cases: DAPPL (digital affinity profiling via proximity ligation, sequencing); 10 mM Tris-HCl pH 7.5, 50 mM NaCl, 1 mM DTT, 4% glycerol, room temperature, 30 min; GST-TFs on glutathione beads, 16-mer random dsDNA library, 0.1% formaldehyde crosslink after washing; high values mean tight binding
# [1] = target: T1, FEV (Homo sapiens, UniProt Q99581 1-238); conditions: protein: recombinant; tags: N-terminal GST; dsDNA, one strand shown
# T1 sequence: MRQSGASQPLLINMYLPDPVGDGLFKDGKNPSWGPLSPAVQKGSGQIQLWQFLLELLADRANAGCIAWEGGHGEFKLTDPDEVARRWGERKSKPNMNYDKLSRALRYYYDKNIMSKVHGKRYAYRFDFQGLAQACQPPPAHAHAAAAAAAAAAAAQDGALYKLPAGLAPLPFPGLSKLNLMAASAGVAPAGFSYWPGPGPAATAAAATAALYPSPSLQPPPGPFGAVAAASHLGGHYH
# How it was run: (§1)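 Human transcription factors were made in yeast as GST fusions, captured on glutathione beads and barcoded with DNA. With a tag-only sample included, the pool was incubated with 200 nmole of a random double-stranded 16-mer DNA library in Tris/NaCl/DTT/glycerol buffer at room temperature for 30 min, then crosslinked with 0.1% formaldehyde after washing, ligated by proximity, amplified and sequenced. For binding signal, each hexamer's read frequency for a factor is divided by its frequency for the tag-only sample.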
# [2] = target: ETV5 (Homo sapiens, UniProt P41161 1-510); conditions: protein: recombinant; tags: N-terminal GST; dsDNA, one strand shown
# How it was run: as §1
# [3] = target: HSF1 (Homo sapiens, UniProt Q00613 1-529); conditions: protein: recombinant; tags: N-terminal GST; chain copies: 3; dsDNA, one strand shown
# How it was run: as §1
# [4] = target: T2, SPIC (Homo sapiens, UniProt Q8N5J4 1-248); conditions: protein: recombinant; tags: N-terminal GST; dsDNA, one strand shown
# T2 sequence: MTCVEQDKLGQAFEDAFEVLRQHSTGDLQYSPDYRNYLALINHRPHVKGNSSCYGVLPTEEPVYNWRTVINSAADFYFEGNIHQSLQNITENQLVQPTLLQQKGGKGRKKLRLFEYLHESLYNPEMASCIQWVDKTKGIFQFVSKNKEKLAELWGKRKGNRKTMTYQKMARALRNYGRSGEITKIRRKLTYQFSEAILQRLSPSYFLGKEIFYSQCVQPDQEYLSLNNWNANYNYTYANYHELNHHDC
# How it was run: as §1
# [5] = target: ELF4 (Homo sapiens, UniProt Q99607 1-663); conditions: protein: recombinant; tags: N-terminal GST; dsDNA, one strand shown
# How it was run: as §1
# [6] = target: T3, ELK4 (Homo sapiens, UniProt P28324-2 1-405); conditions: protein: recombinant; tags: N-terminal GST; dsDNA, one strand shown
# T3 sequence: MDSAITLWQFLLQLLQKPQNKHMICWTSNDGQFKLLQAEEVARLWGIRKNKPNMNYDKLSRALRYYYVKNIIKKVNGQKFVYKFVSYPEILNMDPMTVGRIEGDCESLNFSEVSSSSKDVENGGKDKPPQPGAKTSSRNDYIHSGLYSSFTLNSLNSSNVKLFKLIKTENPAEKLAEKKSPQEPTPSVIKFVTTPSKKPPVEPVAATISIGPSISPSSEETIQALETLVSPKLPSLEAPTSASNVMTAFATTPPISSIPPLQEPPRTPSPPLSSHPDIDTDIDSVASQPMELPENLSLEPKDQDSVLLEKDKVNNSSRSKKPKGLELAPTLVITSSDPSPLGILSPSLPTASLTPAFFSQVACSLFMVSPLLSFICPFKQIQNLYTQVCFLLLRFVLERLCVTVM
# How it was run: as §1
# [7] = target: T4, ETV2 (Homo sapiens, UniProt O00321 1-342); conditions: protein: recombinant; tags: N-terminal GST; dsDNA, one strand shown
# T4 sequence: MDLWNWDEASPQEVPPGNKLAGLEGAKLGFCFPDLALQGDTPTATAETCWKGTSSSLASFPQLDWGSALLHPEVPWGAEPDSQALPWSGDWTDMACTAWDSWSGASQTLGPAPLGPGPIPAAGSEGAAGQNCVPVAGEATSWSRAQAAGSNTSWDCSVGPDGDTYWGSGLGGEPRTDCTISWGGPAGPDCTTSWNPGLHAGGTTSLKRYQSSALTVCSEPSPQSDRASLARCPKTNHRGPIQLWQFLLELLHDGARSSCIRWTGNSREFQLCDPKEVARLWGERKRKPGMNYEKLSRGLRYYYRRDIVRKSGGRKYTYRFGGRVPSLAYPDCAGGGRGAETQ
# How it was run: as §1
# [8] = target: T5, ELF3 (Homo sapiens, UniProt P78545 1-371); conditions: protein: recombinant; tags: N-terminal GST; dsDNA, one strand shown
# T5 sequence: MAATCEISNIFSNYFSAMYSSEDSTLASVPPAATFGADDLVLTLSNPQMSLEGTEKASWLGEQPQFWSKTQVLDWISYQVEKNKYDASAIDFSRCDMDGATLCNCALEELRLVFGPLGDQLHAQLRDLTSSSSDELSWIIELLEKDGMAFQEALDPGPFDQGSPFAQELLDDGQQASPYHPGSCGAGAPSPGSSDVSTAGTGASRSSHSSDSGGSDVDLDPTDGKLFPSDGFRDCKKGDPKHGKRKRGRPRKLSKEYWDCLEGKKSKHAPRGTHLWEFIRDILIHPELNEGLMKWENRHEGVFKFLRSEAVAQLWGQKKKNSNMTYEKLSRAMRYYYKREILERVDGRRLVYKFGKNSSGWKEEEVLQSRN
# How it was run: as §1
# [9] = target: CRX (Homo sapiens, UniProt O43186 1-299); conditions: protein: recombinant; tags: N-terminal GST; dsDNA, one strand shown
# How it was run: as §1
# Sequence of ELF4 (Q99607 whole entry): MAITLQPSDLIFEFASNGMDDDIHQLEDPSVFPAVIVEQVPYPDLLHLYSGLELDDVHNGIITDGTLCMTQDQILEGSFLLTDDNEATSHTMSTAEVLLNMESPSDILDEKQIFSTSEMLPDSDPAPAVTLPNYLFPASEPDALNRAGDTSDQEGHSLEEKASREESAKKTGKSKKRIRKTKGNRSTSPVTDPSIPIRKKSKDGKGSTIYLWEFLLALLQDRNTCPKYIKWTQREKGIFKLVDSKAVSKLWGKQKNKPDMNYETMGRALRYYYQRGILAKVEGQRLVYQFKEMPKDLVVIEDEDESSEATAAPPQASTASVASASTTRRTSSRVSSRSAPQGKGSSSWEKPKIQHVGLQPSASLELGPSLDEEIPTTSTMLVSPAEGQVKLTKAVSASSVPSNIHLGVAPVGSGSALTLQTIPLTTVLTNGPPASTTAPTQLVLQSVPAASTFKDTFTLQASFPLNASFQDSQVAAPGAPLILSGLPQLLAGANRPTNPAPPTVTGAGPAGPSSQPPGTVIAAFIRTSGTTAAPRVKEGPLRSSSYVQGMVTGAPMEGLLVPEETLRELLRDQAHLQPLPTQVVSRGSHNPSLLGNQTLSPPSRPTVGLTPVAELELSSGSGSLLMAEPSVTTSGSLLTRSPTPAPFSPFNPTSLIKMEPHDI
# Sequence of HSF1 (Q00613 whole entry): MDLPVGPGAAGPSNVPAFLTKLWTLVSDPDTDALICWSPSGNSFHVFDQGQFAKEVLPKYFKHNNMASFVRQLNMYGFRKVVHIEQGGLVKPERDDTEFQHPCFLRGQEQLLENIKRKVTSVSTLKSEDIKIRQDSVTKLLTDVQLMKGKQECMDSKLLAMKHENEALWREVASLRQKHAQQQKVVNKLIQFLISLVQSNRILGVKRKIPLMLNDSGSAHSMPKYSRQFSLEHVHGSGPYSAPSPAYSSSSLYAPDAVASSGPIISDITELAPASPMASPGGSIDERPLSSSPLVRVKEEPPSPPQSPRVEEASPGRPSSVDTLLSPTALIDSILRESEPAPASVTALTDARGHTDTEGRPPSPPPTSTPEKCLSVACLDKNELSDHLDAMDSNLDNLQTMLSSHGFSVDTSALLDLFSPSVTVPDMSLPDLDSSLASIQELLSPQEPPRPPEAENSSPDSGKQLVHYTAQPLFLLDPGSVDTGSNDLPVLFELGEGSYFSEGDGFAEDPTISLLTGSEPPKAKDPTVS
# Sequence of ETV5 (P41161 whole entry): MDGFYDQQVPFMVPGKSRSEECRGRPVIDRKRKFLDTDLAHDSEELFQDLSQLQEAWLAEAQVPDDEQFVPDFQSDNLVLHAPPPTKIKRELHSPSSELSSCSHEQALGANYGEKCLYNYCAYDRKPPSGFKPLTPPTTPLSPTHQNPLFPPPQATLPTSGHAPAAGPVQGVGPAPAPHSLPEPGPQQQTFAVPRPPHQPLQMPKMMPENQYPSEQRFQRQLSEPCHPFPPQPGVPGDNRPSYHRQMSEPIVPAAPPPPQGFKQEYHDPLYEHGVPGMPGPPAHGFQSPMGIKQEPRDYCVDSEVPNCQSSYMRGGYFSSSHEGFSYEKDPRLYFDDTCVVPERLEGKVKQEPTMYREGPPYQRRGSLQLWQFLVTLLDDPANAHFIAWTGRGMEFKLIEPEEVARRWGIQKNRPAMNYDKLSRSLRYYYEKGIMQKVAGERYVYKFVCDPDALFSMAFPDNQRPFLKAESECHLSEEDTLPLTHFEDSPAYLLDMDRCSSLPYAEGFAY
# Sequence of CRX (O43186 whole entry): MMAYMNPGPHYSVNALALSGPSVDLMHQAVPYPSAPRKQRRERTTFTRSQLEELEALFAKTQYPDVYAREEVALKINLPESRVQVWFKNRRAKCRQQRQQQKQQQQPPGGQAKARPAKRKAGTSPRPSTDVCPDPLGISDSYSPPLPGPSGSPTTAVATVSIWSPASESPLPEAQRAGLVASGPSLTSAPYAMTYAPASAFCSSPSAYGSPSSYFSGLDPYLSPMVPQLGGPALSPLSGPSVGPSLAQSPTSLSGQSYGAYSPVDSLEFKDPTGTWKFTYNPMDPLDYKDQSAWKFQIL
sequence,measurement,setting,value
TTATCG,binding signal,[1],"1.21 fold enrichment (6-mer frequency, TF over GST control)"
same,binding signal,[2],"1.25 fold enrichment (6-mer frequency, TF over GST control)"
same,binding signal,[3],"1.99 fold enrichment (6-mer frequency, TF over GST control)"
same,binding signal,[4],"1.33 fold enrichment (6-mer frequency, TF over GST control)"
same,binding signal,[5],"1.27 fold enrichment (6-mer frequency, TF over GST control)"
same,binding signal,[6],"1.37 fold enrichment (6-mer frequency, TF over GST control)"
same,binding signal,[7],"1.18 fold enrichment (6-mer frequency, TF over GST control)"
same,binding signal,[8],"1.22 fold enrichment (6-mer frequency, TF over GST control)"
same,binding signal,[9],"2.79 fold enrichment (6-mer frequency, TF over GST control)"
